# Source: PubChem BioAssay
# The list is not random: actives were taken first. Their share in the collection is about 5.2%.
# VDR inh – Inhibitors of the vitamin D receptor (VDR): qHTS; VDR-SRC2-3 peptide fluorescence polarization, 2 h; Potency, µM, actives largely listed as inhibitors; AID 504847, 2011; 400,000 compounds, 0.93% hits
#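 Inhibition of the VDR/SRC2-3 peptide interaction is quantified by fluorescence polarization. Compounds (23 nl, pintool) incubate with the reagents for 2 hours at ambient room temperature.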
# IDH1 R132H inh – qHTS for Inhibitors of mutant isocitrate dehydrogenase 1 (IDH1): qHTS; Isocitrate dehydrogenase [NADP] cytoplasmic (Homo sapiens), O75874; IDH1-R132H enzyme, NADPH consumption, diaphorase/resazurin fluorescence; Potency, µM (series often up to 76.6 µM), hits mostly inhibitors; 390,000 compounds, 0.093% hits; further: nearly all actives have a fitted effect of over 65% in size
#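 IDH1-R132H (0.5 ug/mL dispensed) in pH 7.5 Tris buffer was preincubated 30 min with compound, then given a substrate mix of 0.016 mM NADPH and 2 mM alpha-KG for 80 min at room temperature; remaining NADPH was read by diaphorase/resazurin fluorescence.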
# PLK1 PBD block – qHTS for Inhibitors of PLK1-PDB (polo-like kinase 1 - polo-box domain): Primary Screen; Serine/threonine-protein kinase PLK1 (Homo sapiens), P53350; Plk1 PBD binding of FITC phosphopeptide, fluorescence polarization; Potency, µM, usual class: inhibitors; 360,000 compounds, 2.8% hits; AID 720504, 2013; further: series mostly up to about 57 µM; nearly all actives have a fitted effect of over 65% in size
# Sfp PPTase inh – qHTS Assay for Inhibitors of Bacillus subtilis Sfp phosphopantetheinyl transferase (PPTase) | 4'-phosphopantetheinyl transferase ffp (Bacillus subtilis), Q9F4F7 | Biochemical Sfp PPTase activity, qHTS | 310,000 compounds, 3.5% hits | Potency, µM, most hits filed as inhibitors;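 further: the enzyme is Sfp with the accession as filed and its product quenches rhodamine fluorescence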
#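 With Hepes-Na pH 7.6 buffer containing 10 mM MgCl2, Sfp (15 nM) modified BHQ-2-YbbR (12.5 uM) using rhodamine-CoA (5 uM). Two reads 30 minutes apart at 525/598 nm yielded each well's rate.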
# rTrxR1 inhibitor – qHTS Assay for Inhibitors of Mammalian Selenoprotein Thioredoxin Reductase 1 (TrxR1): qHTS; recombinant rTrxR1, NADPH fluorescence consumption, selenite substrate; Potency, µM (series often up to 114 µM), usual class: inhibitors; 390,000 compounds, 1% hits; further: nearly all actives have a fitted effect of over 65% in size
# Target sequence (O89049 whole entry, looked up): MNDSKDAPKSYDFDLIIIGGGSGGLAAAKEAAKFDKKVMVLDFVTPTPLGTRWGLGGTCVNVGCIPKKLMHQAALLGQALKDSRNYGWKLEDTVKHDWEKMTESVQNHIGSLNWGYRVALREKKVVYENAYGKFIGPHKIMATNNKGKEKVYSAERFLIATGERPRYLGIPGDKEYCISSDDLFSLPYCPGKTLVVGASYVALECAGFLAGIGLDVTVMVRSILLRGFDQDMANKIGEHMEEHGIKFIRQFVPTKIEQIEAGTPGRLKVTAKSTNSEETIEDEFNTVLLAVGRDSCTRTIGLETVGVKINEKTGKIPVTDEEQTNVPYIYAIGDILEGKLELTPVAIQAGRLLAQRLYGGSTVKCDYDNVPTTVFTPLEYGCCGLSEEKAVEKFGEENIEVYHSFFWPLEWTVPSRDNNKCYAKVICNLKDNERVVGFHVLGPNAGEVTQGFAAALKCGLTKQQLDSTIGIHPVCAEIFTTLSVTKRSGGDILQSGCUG
#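 Rat TrxR1 (90 nM in the dispensed reagent) was pre-reduced with 400 uM NADPH for 5 min at room temperature, then incubated with compound for 15 min. After 400 uM selenite was added, NADPH fluorescence (Ex 340/Em 450 nm) was followed for 8 min.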
# TrxR1 substrate – qHTS Assay for Substrates of Mammalian Selenoprotein Thioredoxin Reductase 1 (TrxR1): qHTS; Thioredoxin reductase 1, cytoplasmic (Rattus norvegicus), O89049; purified TrxR1 substrate turnover, NADPH consumption readout; Potency, µM (doses to about 114 µM); 390,000 compounds, 0.01% hits; AID 588456, 2011; further: nearly all actives have a fitted effect of over 50% in size
#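 Rat TrxR1, dispensed at 90 nM, was prereduced with 400 uM NADPH (final) for 5 min at ~22 deg C, then incubated with compound 15 min before 400 uM selenite. A first-read NADPH fluorescence drop versus no-compound background flagged substrates.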
# A number is an active result; 0 = inactive; ? = inconclusive; - = not tested or not shown; [ ] = remark or other dose. The call rests on the fitted dose curve; in most records, active means well fitted curve in the direction sought with a large enough effect; inconclusive means small, poorly fitted or top-dose-only effect, or another doubt; inactive means no such curve, though single readings can be large; an effect the other way counts as inactive or inconclusive.
SMILES,VDR inh,IDH1 R132H inh,PLK1 PBD block,Sfp PPTase inh,rTrxR1 inhibitor,TrxR1 substrate
Cc1cc2c(=O)c(C(=O)c3ccncc3)cn(CC(=O)Nc3cccc(C)c3C)c2cc1C,0,0,-,-,0,0
CC(=O)Nc1ccc(S(=O)(=O)Nc2nnc(CC(C)(C)C)s2)cc1,?,0,27µM,0,0,0
CC1=CC(=O)C2=C(C)C[C@@H]3OC(=O)[C@@H](C)[C@H]3C=C12,0,-,-,0,-,-
Cc1nnc(NC(=O)c2ccco2)s1,0,0,0,0,0,0
COc1ccc(C(=O)C[n+]2cc(Br)cc3ccccc32)cc1,-,-,-,-,0,0
CCOC(=O)c1sc2nc3c(SCC(=O)O)cc(C(=O)c4cc(F)ccc4O)cn3c(=O)c2c1C,0,0,?,?,0,0
Cc1ccc(N2C(=O)C3C4C=CC(CNC(=S)Nc5ccc(F)cc5)(O4)C3C2=O)cc1 (stereo not drawn),0,0,0,14.1µM,15.8µM,0
O=C1Nc2ccccc2C1=NN1CCCCCC1,0,0,0,-,0,0
Cc1ccccc1N(Cc1cc(=O)[nH]c2ccccc12)C(=O)CCl,-,-,-,0,-,-
CN(C(=O)c1cc2nc(-c3ccco3)cc(C(F)(F)F)n2n1)C1CCCCC1,0,0,0,50µM,0,0
C=C1[C@@H](O)[C@H](CC(C)C)N(Cc2ccccc2Br)S1(=O)=O,0,0,0,-,5µM,0
COc1ccc(-c2c(C#Cc3ccc(N(C)C)cc3)c3ccccc3n2C)cc1,0,0,0,-,0,0
Cc1ccc(NC(=O)/C(=C/c2cccs2)NC(=O)c2ccco2)cc1,0,0,0,0,0,0
Cc1cccn2c(=O)c3cc(C(=O)NCc4ccco4)c(=N)n(C(C)C)c3nc12,0,0,0,0,0,0
NNc1ccc([N+](=O)[O-])c2[nH][nH]c(=O)c12,-,0,23.8µM,-,-,-
CC#CCCC(=O)N1C=Cc2ccccc2C1C#N (stereo not drawn),0,0,12µM,0,0,0
O=C(O)c1cccc(NC(=O)c2cn(-c3ccccc3)nc2-c2ccncc2)c1,0,0,23.8µM,0,0,0
CCOC(=O)c1nc2sc(C)c(C)c2c(=O)[nH]1,0,0,0,0,0,0
O=C(COC(=O)c1cc(S(=O)(=O)N2CCc3ccccc3C2)ccc1Cl)NCc1ccco1,?,0,?,45µM,?,0
CCOC(=O)c1c(NC(=O)c2ccc(Br)o2)sc(C)c1CC,0,0,0,?,0,0
COc1cccc(CNC(=O)CCS(=O)(=O)c2ccc3c(c2)CC(C)N3C(=O)C2CC2)c1 (stereo not drawn),0,0,21.2µM,0,0,0
O=C(NCc1ccc(Cl)cc1)c1n[nH]c([N+](=O)[O-])c1Cl,?,0,18.9µM,0,0,0
CCOC(=O)N/N=C1/C[C@@H](O)[C@@H](O)[C@@H]2[C@@H]3C(=O)N(C(C)(C)C)C(=O)[C@H]3CC[C@H]12,-,-,-,0,-,-
Cn1c(COc2cccc3cccnc23)nnc1SCC(=O)O,0,0,27µM,0,0,0
CCNC(=O)CC1C(=O)N(c2ccc(F)cc2)C(=O)N1Cc1ccccn1 (stereo not drawn),?,0,27µM,0,0,0
SMILES,VDR inh,IDH1 R132H inh,PLK1 PBD block,Sfp PPTase inh,rTrxR1 inhibitor,TrxR1 substrate
COc1cc(C=NCc2ccccc2)ccc1O,-,0,0,-,-,-
C=CCn1c(NC(=O)c2ccc(Br)o2)c(C(=O)OCC)sc1=S,89µM,0,6.7µM,?,?,0
C#CCn1cc(/C=N/Nc2nc3ccccc3[nH]2)c2ccccc21,0,0,0,11.2µM,0,0
Cc1ccc(S(=O)(=O)Nc2nc(C)c(NC(=O)OCCCl)s2)cc1,89µM,0,0,50µM,0,0
S=C(c1ccc(N2CCCC2)c(Br)c1)N1CCCCC1,0,0,0,0,0,0
CCCOC(=O)c1ccc(NC(=O)c2nc3nc(C)cc(C)n3n2)cc1,0,0,0,0,0,0
O=C(N/N=C/c1ccccn1)c1cc(Br)ccc1O,0,0,0,0,0,0
COC(=O)C1=C(C)N(c2cc(C)cc(C)c2)/C(=C/c2ccc(O)cc2)C1=O,50.1µM,0,0,44.7µM,0,0
COc1ccc(OC)c(/C=C/c2sc3ccccc3[n+]2C)c1,-,-,-,-,0,0
CCc1c(C)nc2ncnn2c1N1CCC(C(=O)NCc2cccc(OC)c2)CC1,?,0,27µM,0,0,0
O=[N+]([O-])c1cc(Br)c(O)c(C=Nc2ccc(N3CCOCC3)cc2)c1,?,0,0,0,0,0
COc1ccccc1C1CC(=O)Oc2cc(O)ccc21 (stereo not drawn),0,0,0,0,0,0
O=C(OCC(=O)N(C1CCCCC1)C1CCCCC1)c1ccncc1,0,0,21µM,0,0,0
CCc1ccccc1N(CC)C(=O)C(=O)Nc1ccc2nc3n(c(=O)c2c1)CCCCC3,0,0,-,-,0,0
Oc1cc(O)c(CN2CCOCC2)cc1CN1CCOCC1,0,0,?,-,11.2µM,0
O=C(N/N=C/c1ccccn1)c1ccc(Br)o1,0,0,0,18µM,0,0
CCOCc1nnc(NC(=O)c2c(-c3ccccc3)noc2C)s1,?,0,30µM,?,0,0[0.0914 µM]
OCC1OC(n2cnc3c(=S)nc[nH]c32)C(O)C1O (stereo not drawn),0,-,-,3.55µM,0,0
CSc1nnc(N2C(=O)C(O)=C(C(=O)c3ccc(C)o3)C2c2ccc(C)cc2)s1 (stereo not drawn),0,0,0,15.8µM,0,0
Cc1ccccc1CN1C(=O)c2ccccc2Sc2ccc(C(=O)N3CCOCC3)cc21,0,0,-,-,0,0
